An excerpt weighted towards active compounds, which were near 7.9% of everything screened.
Lassa entry inh – blocks Lassa virus binding to or entry into cells; Lassa virus pseudotype entry inhibition, cell reporter; Potency, µM (titrated, usually from 37.9 µM), without a hit: top-dose activity change, negative = inhibition, actives largely listed as inhibitors; 1.2% of 300,000 active; calls by dose curve; tested in HEK293 cells; also: potency is read from the fitted curve at half-maximal effect; nearly all actives have a fitted effect of over 50% in size
HCMV antiviral – human cytomegalovirus inhibition; HFF cells, HCMV-luciferase reporter, 72 h; active compounds read low; activity change, negative = inhibition, % at 57.5 µM; 4.5% of 410,000 active; AID 1259415; in the data active = activity change below about -60%; inconclusive = no clear call, values can overlap the other calls; inactive = above about -39%
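Two-dose cell screen: HFF monolayers treated with compounds and infected with luciferase-expressing HCMV at 1 PFU/cell, 72 h at 37C, then lysed for luciferase measurement.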
FMDV inh – foot and mouth disease virus antiviral activity; FMDV antiviral cell-based qHTS; Potency, µM (doses to about 57.9 µM), without a hit: at the highest dose activity change, negative = inhibition, usual class: inhibitors; 1.2% of 410,000 active; calls by dose curve; tested in HEK293T cells; also: read-out not given here; potency is read from the fitted curve at half-maximal effect; nearly all actives have a fitted effect of over 45% in size
MARV entry inh – inhibitors of Marburg virus binding or cell entry; 1.8% of 300,000 active; AID 540276; Potency, µM (series often up to 37.8 µM), for the others: top-dose activity change, negative = inhibition, most hits filed as inhibitors; Marburg virus pseudotyped entry inhibition, cell reporter; calls by dose curve; tested in HEK293 cells; also: potency is read from the fitted curve at half-maximal effect
HCV inhibitor – blocks hepatitis C virus; AID 651820; Huh7.5.1 HCVcc-Cre infection, luciferase reporter, 44 h; Potency, µM (doses to about 41.8 µM), for the others: at the top dose activity change, negative = inhibition, most hits filed as inhibitors; 3.4% of 340,000 active; active = well fitted inhibition curve with a large enough effect; inconclusive = small, poorly fitted or top-dose-only effect, or another doubt; inactive = no such curve, though single readings can be large or run the other way; also: potency is read from the fitted curve at half-maximal effect
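After 44 h co-culture of compound, cells and HCVcc-Cre (~0.5 moi), substrate is added for 15 min at room temperature and luciferase measured over 15 sec. Cells were seeded at 1,000/well and pre-cultured 4 h.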
Numbers without * were called inactive; [ ] = remark or other dose. % is scaled to controls: 0 for no effect and ±100 for the full control effect.

Screening N#Cc1nc(-c2cccc3ccccc23)oc1NCCN1CCCCC1 returned Lassa entry inh -8.1%, HCMV antiviral 88.9, FMDV inh 5.3%, MARV entry inh inconclusive and HCV inhibitor 11.2µM*.
For CCOC(=O)N1CCC2(CC1)OC(=O)C(C)=C2C(=O)NCc1ccccc1OC the results were Lassa entry inh 17.8%[46.1 µM], HCMV antiviral inconclusive and FMDV inh -6.0%.
O=c1c2ccccc2ncn1-c1ccc(Cl)cc1Cl was read as HCMV antiviral -20.5, FMDV inh -21.4% and HCV inhibitor -19.4%.
Screening O=C(CNC(=O)c1ccc(Cl)cc1)OCC(=O)c1ccccc1 returned Lassa entry inh 6.9%, HCMV antiviral -31.0, FMDV inh -2.9%, MARV entry inh inconclusive and HCV inhibitor 5.3%.
For COC(=O)c1ccccc1NC(=O)c1cc(CN2CCOCC2)on1 the results were Lassa entry inh 0.1%[46.1 µM], HCMV antiviral 13.3 and FMDV inh -4.9%.
For N#Cc1ccc(N2Cc3ccccc3C2=NC(=O)c2cccs2)cc1 the results were Lassa entry inh -5.6%, HCMV antiviral -37.7, FMDV inh 25.3%, MARV entry inh inconclusive and HCV inhibitor inconclusive.
`CCCCCCCN1C2=NCCCN2c2ccccc21` gave Lassa entry inh inconclusive, HCMV antiviral inconclusive, FMDV inh inconclusive, MARV entry inh inconclusive and HCV inhibitor 10µM*.
`CCOc1ccccc1C(=O)N1CCc2cc(OC)c(OC)cc2C1COc1ccc(OC)cc1` (stereo not given) gave Lassa entry inh -19.0%[46.1 µM], HCMV antiviral 22.9 and FMDV inh -29.4%.
Screening COc1ccc(-c2noc(CN(C)C(=O)Nc3ccccc3)n2)cc1 returned HCMV antiviral inconclusive, FMDV inh -27.5% and HCV inhibitor inconclusive.
CC(C)N1CCC1(C)C(=O)Nc1cccc2ccccc12 (stereo not given) was read as HCMV antiviral 12.5 and FMDV inh 22.4µM*.
For CCCCc1c(-c2ccccc2OC)ncn1CCc1ccc(OC)cc1 the results were HCMV antiviral -63.6* and FMDV inh 22.4µM*.
For CN(C)CCCNc1nc(-c2ccccc2)nc2ccccc12 the results were Lassa entry inh -12.9%[46.1 µM], HCMV antiviral 22.1, FMDV inh -15.3%, MARV entry inh 12.6µM* and HCV inhibitor -19.8%.
Screening O=C(Nc1cccc(-c2cccc(Cl)c2)c1)C1CCN(Cc2ccccn2)CC1 returned Lassa entry inh 10µM*, HCMV antiviral -74.3*, FMDV inh -20.0%, MARV entry inh inconclusive and HCV inhibitor 10µM*.
For O=C(c1ccc(OCC2CCCO2)cc1)N1CCN(S(=O)(=O)c2cccc(F)c2)CC1 (stereo not given) the results were Lassa entry inh -3.4%, HCMV antiviral 0.4, FMDV inh -17.9%, MARV entry inh 1.2% and HCV inhibitor -21.7%.
For CCc1c(-c2ccc(Cl)cc2)ncn1CCc1ccccc1OC the results were HCMV antiviral -22.6.
`Nc1ncnc2c1ncn2[C@@H]1O[C@H](COP(=O)(O)OP(=O)(O)OP(=O)(O)O)[C@@H](O)[C@H]1O` gave FMDV inh -16.3% and HCV inhibitor 0.562µM*.
Cc1ccc2c(c1)nnn2C1CCN(S(=O)(=O)c2ccc3ccccc3c2)CC1 was read as Lassa entry inh inconclusive, HCMV antiviral -64.4*, FMDV inh inconclusive, MARV entry inh 1.5% and HCV inhibitor inconclusive.
Oc1cc2c(cc1O)[C@H]1c3ccccc3CN[C@H]1CC2 was read as FMDV inh -4.4% and MARV entry inh 15.8µM*.
Cc1ccc(S(=O)(=O)CCc2nc3ccccc3n2CCC#N)cc1 was read as Lassa entry inh -16.5%, HCMV antiviral -80.8*, FMDV inh -26.1%, MARV entry inh -2.3% and HCV inhibitor inconclusive.
Screening O=C(CCCN1C(=O)/C(=C/c2cccs2)SC1=S)Nc1ccccc1O returned Lassa entry inh -17.2%, HCMV antiviral -91.3*, FMDV inh -2.4%, MARV entry inh inconclusive and HCV inhibitor inconclusive.
For C=C(C(C)=O)C(O)C=Cc1ccco1 (stereo not given) the results were MARV entry inh 3.0%[14.2 µM].
`COc1ccc(-n2cnnc2SCC(=O)N2CCN(c3ccccc3)CC2)cc1` gave Lassa entry inh -11.7%, HCMV antiviral -22.6, FMDV inh inconclusive, MARV entry inh 0.7% and HCV inhibitor -8.4%.
Screening CCc1nn2cc(-c3ccccc3)nc2s1 returned Lassa entry inh 8.2µM*, HCMV antiviral 2.2, FMDV inh -89.4%, MARV entry inh 18.3µM* and HCV inhibitor 7.4%.
CN1N=C(N)c2cn(C3OC(COP(=O)(O)O)C(O)C3O)c3ncnc1c23 (stereo not given) was read as Lassa entry inh -28.2%, HCMV antiviral -69.6*, FMDV inh -13.3%, MARV entry inh inconclusive and HCV inhibitor inconclusive.
`Cc1cccc(N2CCN(C(=O)c3cc4ccc5cccnc5c4[nH]3)CC2C)c1` (stereo not given) gave Lassa entry inh 14.3%[46.1 µM], HCMV antiviral -107.8* and FMDV inh -20.8%.
Screening NS(=O)(=O)c1ccc(CCNc2nn3c(-c4cccc(OC(F)(F)F)c4)cnc3s2)cc1 returned HCMV antiviral -97.5* and FMDV inh 22.4µM*.
COc1ccc(NC(=O)Cn2c(=O)n(Cc3ccco3)c(=O)c3sc4ccccc4c32)cc1Cl was read as Lassa entry inh -5.3%[46.1 µM], HCMV antiviral -20.4, FMDV inh -6.6% and MARV entry inh 3.6%[46.1 µM].
Screening CCC1C(=O)OC[C@@H]1Cc1cncn1C (stereo not given in full) returned MARV entry inh -5.5%.
For O=C(/C=C\Nc1ccccn1)c1ccc(Cl)cc1 the results were Lassa entry inh inconclusive, HCMV antiviral -33.2, MARV entry inh 6.51µM* and HCV inhibitor -11.4%.
For N#Cc1ccc(C(=O)Nc2cccc(NC(=O)c3ccco3)c2)c(F)c1 the results were Lassa entry inh -11.9%, HCMV antiviral -73.9*, FMDV inh -27.7%, MARV entry inh -9.0% and HCV inhibitor inconclusive.
Screening COc1ccc(C(=O)Nc2ccccc2C(=O)N/N=C/c2cccc3ccccc23)cc1 returned Lassa entry inh inconclusive, HCMV antiviral 30.2, FMDV inh 0.316µM*, MARV entry inh inconclusive and HCV inhibitor -15.4%.
`Cc1ccc2ccc(C(Nc3ccccc3)c3ccc(F)cc3)c(O)c2n1` (stereo not given) gave HCMV antiviral -60.7* and FMDV inh 29.0%.
For C(=C\c1nc(N2CCCCCC2)c2ccccc2n1)/c1ccccc1 the results were Lassa entry inh -4.9%, HCMV antiviral inconclusive, FMDV inh 39.8µM*, MARV entry inh 11.2µM* and HCV inhibitor inconclusive.

Compound activity deposited in PubChem BioAssay by National Center for Advancing Translational Sciences (NCATS).
